# Bioassay records (PubChem BioAssay)
# Rows were chosen to be rich in hits. Some 2.8% of all compounds tested hit in one or more screens of this group.
# pPAFAH inh: pPAFAH (human) enzyme inhibition | recombinant pPAFAH, FP-rhodamine probe fluorescence polarization | inhibition, % at 3.39 µM | 330,000 compounds, 1.5% hits | AID 463082;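 active = inhibition above the mean inhibition across the screen plus 3 SD, cut at about 25% in these data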;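 also: inhibitors block binding of the rhodamine activity-based probe so polarization drops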
# PAFAH1B2 inh: inhibitors of human PAFAH1B2; P68402; recombinant PAFAH1B2, FP-rhodamine activity probe, fluorescence polarization; inhibition, % at 3.39 µM; 340,000 compounds, 1.2% hits;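 active = inhibition above the mean of all tested compounds plus 3 SD, cut at about 24% in these data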
# Target sequence (P68402 whole entry, looked up): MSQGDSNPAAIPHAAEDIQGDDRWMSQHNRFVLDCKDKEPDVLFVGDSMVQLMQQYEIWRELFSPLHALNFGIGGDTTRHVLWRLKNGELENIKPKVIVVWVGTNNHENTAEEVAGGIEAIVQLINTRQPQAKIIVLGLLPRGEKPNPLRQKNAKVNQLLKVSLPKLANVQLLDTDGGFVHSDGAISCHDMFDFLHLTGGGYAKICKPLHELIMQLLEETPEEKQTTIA
# Fam108B counter: counter-screen for RBBP9 inhibitors: inhibitors of mouse Fam108B | recombinant Fam108B, FP-Rh probe fluorescence polarization | inhibition, % at 9.51 µM | 300,000 compounds, 0.33% hits;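 active = inhibition above the screen mean inhibition plus 3 SD, computed separately per campaign, cut at about 18% in these data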;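 also: inhibitors lower polarization as less probe binds the enzyme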
# PAFAH1B3 inh: blocks human PAF acetylhydrolase 1B catalytic subunit 3; Q15102; recombinant PAFAH1B3, FP-rhodamine probe, fluorescence polarization; inhibition, % at 3.39 µM; 340,000 compounds, 0.28% hits; AID 492972;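 active = inhibition above the screen-wide average of all tested compounds plus 3 SD, cut at about 25% in these data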
# PAFAH2 inh: inhibitors of human PAFAH2 | Q99487 | recombinant PAFAH2, FP-rhodamine activity probe, fluorescence polarization | inhibition, % at 3.39 µM | 340,000 compounds, 0.99% hits | AID 492956;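 active = inhibition above the mean over all tested compounds plus 3 SD, cut at about 30% in these data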;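 also: inhibitors block probe labeling of enzyme so polarization drops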
# PME-1 inh: blocks human protein phosphatase methylesterase 1 | Q9Y570 | recombinant PME-1, FP-Rh probe fluorescence polarization | inhibition, % at 5.9 µM | 320,000 compounds, 0.53% hits;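 active = inhibition above the campaign mean of all compounds plus 3 SD, cut at about 26% in these data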;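 also: competitive labeling of PME-1 active site by serine hydrolase directed probe; inhibitors block probe labeling so polarization falls and inhibition rises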
# Target sequence (Q9Y570 whole entry, looked up): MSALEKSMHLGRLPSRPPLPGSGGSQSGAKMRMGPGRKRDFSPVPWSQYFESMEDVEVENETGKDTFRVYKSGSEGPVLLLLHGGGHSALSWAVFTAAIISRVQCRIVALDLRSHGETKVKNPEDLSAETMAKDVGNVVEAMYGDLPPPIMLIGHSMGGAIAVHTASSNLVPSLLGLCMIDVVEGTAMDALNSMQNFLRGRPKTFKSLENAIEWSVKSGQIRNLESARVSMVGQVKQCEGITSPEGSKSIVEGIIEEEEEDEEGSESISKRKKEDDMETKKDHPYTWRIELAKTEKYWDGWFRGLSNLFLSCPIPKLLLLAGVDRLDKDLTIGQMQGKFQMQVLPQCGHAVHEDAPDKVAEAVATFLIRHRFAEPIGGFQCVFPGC
# PAFAH2 confirm: confirmation of human PAFAH2 inhibitors; shares compounds with PAFAH2 inh; recombinant PAFAH2, FP-rhodamine activity probe, fluorescence polarization; inhibition, % at 3.39 µM; 2,300 compounds, 65% hits; AID 493030;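 active = mean inhibition over three repeats above a set limit taken from the earlier primary screen, cut at about 30% in these data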;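 also: inhibitor blocks binding of rhodamine activity probe so polarization falls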
# Hits are given with their value; 0 = inactive; - = no result given.
SMILES,pPAFAH inh,PAFAH1B2 inh,Fam108B counter,PAFAH1B3 inh,PAFAH2 inh,PME-1 inh,PAFAH2 confirm
CCNc1ccc(C(=O)OCC(=O)Nc2cc(C)on2)cc1[N+](=O)[O-],0,0,-,0,31,0,31
Cc1ccsc1C(=O)OCC(=O)Nc1c(Cl)cccc1C(F)(F)F,0,0,0,0,31.1,0,30.0
Cc1ccc(S(=O)(=O)NCCc2cccs2)cc1,0,0,0,0,0,0,-
O=C(COC(=O)/C=C/c1ccccc1)Nc1ccc2c(c1)OCCO2,0,0,-,0,68.8,0,55.7
O=C(O)c1ccccc1C(=O)c1ccc(Oc2ccccc2)cc1,0,0,0,0,0,0,-
CCCn1c(C)cc(/C=C(\C#N)C(=O)OCC(=O)Nc2cccc(OC)c2)c1C,0,0,0,0,53.6,0,59.5
Cc1nc(C)c(C(=O)OCC(=O)Nc2cccc(C)c2C)s1,0,0,-,0,66.3,0,51.0
Cc1cc(C(=O)OCC(=O)NC(C)c2ccccc2)c(C)o1 (centres undefined),0,0,0,0,31.6,0,0
C=CCSC1=N/C(=C\c2ccc3c(c2)OCO3)C(=O)S1,0,0,0,0,32.0,0,30.7
O=C1OC[C@H]2CCCN2C(=O)[C@@H](CC(=O)N(CCO)Cc2ccccc2)C/C=C\C[C@H]1Cc1ccc(F)cc1,0,0,-,0,0,-,-
CCOc1ccccc1NC(=O)CSc1nc2nc(-c3cccs3)cc(C(F)(F)F)c2c(=O)[nH]1,0,0,0,0,0,0,-
COc1ccc(S(=O)(=O)NCCOc2ccc(Cl)cc2)cc1,0,0,-,0,0,0,-
NC(=O)COC(=O)c1ccc2c(c1)S(=O)(=O)c1ccccc1C2=O,0,0,0,0,0,0,-
COCc1ccc(C(=O)NC(C)c2cnn(-c3ccccc3C)c2C)o1 (centres undefined),0,0,0,0,0,0,-
COc1ccccc1C(=O)OCC(=O)NC1CCCC1,0,0,0,0,37.6,0,0
COc1ccc(CN(C)Cc2c(O)ccc3cc(Br)ccc23)cc1OC,0,0,0,0,0,0,-
O=C(COC(=O)c1ccco1)NCCc1ccc(Cl)cc1,0,0,-,0,48.7,0,30.7
Oc1[nH]c2ccccc2c1N=Nc1ccccc1Cl,-,0,-,0,0,-,-
COc1cc(OC)c(C(=O)OCC(=O)NCC2CCCCC2)cc1OC,-,0,-,0,51.2,-,42.9
O=c1cc(-c2ccccc2)[nH]n1-c1nc2ccccc2s1,0,0,0,0,41.8,0,47.2
N/C(=N\OC(=O)c1ccc2c(c1)OCO2)c1cccc(Br)c1,0,0,0,0,54.7,0,49.2
COC(=O)c1sccc1NC(=O)/C=C/C(=O)O,0,0,0,0,0,0,-
CN1CCCN(C(=O)CNC(=O)c2ccc(Cl)cc2Cl)CC1,0,0,-,0,0,-,-
O=C(COC(=O)c1ccco1)NCc1ccc(Cl)cc1Cl,0,0,-,0,69.3,-,51.2
COc1ccccc1NCC(O)COc1ccc(C(C)(C)C)cc1 (centres undefined),0,0,0,0,0,0,-
SMILES,pPAFAH inh,PAFAH1B2 inh,Fam108B counter,PAFAH1B3 inh,PAFAH2 inh,PME-1 inh,PAFAH2 confirm
O=C(O)C(Cc1ccccc1)N1C(=O)c2ccccc2C1=O (centres undefined),0,0,0,0,0,0,-
Cc1nc2sc(-c3ccccc3)cc2c(=O)[nH]1,0,0,0,0,0,0,-
CCCS(=O)(=O)c1ccc(COC(=O)c2ccc(NC(C)=O)cc2)cc1,0,0,0,0,30.2,0,0
O=C1C=C(Nc2ccc(Cl)cc2Cl)CC(c2ccco2)C1 (centres undefined),0,0,0,0,44.9,0,37.1
O=C(CCc1c[nH]c2ccccc12)NC(Cc1ccccc1)C(=O)O (centres undefined),0,0,0,0,0,0,-
Cc1cccnc1NC(=O)CN1C(=O)COc2ccc(Cl)cc21,0,0,0,0,0,0,-
O=C(COC(=O)C1CC2CCCC(C1)C2=O)NC1CCCCC1 (centres undefined),0,0,-,0,63,0,55
COc1ccc(C2NC(=O)c3ccccc3N2)cc1OC (centres undefined),0,0,0,0,0,0,-
C=CCOc1ccc(/C=C/C(=O)OCC(=O)NCC2CCCCC2)cc1,0,0,0,0,68.0,0,66.2
COc1ccc(/C=C/C(=O)NCC(=O)N=Nc2c(O)[nH]c3ccc([N+](=O)[O-])cc23)cc1,0,0,0,0,0,0,-
COc1ccc(CCC(=O)N2CCN(S(=O)(=O)c3cccc(Cl)c3)CC2)cc1,0,0,-,0,0,0,-
O=c1c2c(nc3nc(COc4ccccc4)[nH]n13)CCC2,0,0,0,0,61.4,0,55.8
O=C(O/N=C(/c1ccccc1)c1ccncc1)c1ccc(F)cc1,0,-,0,-,-,0,-
COc1ccc(CCNC(=O)COC(=O)c2ccc(N3CCCC3=O)cc2)cc1,0,0,0,0,55.6,0,39.7
CCOc1cccc(/C=C/c2ccc3cccc(O)c3n2)c1OC,0,0,0,0,0,0,-
COc1cc(C(=O)NNC(=S)NC(=O)c2ccc(F)cc2)cc(OC)c1OC,0,0,0,0,50.9,0,0
CC(C)=CCC/C(C)=C/CNC(=O)CC1C[C@H](C(=O)N2CCOCC2)[C@@]2(C)c3[nH]c4ccccc4c3CCN2C1=O (some centres undefined),0,0,-,0,0,-,-
O=S(=O)(Nc1c(O)ccc2ccccc12)c1cccc2ccccc12,0,0,0,0,31.5,0,0
O=C(CN1C(=O)c2ccccc2S1(=O)=O)Nc1ccc([N+](=O)[O-])cc1,0,0,-,0,0,-,-
N/C(Cc1cccc2ccccc12)=N\OC(=O)c1ccc2c(c1)OCO2,0,0,0,0,81.0,0,78.2
C/C(=N/OC(=O)C1CC1)c1cc(-c2ccc(Cl)cc2)no1,0,0,0,0,72.9,0,61.5
O=C(O)Cc1nc2nc3c(c(=O)n2[nH]1)CCCC3,0,0,0,0,0,0,-
O=C(Nc1cc(S(=O)(=O)N2CCOCC2)ccc1O)c1ccco1,0,0,0,0,57.1,0,43.7
CCOC(=O)C1CCCN(C(=O)c2cc(-c3ccncc3)nc3ccccc23)C1 (centres undefined),0,0,0,0,0,0,-
O=C(COC(=O)c1ccc2c(c1)OCCO2)NCCC1=CCCCC1,0,0,0,0,58.0,0,47.1
CC(=O)C[C@H](O)CC(=O)[C@H]1OC(=O)CCCCCc2ccccc21,0,0,-,0,0,-,-
